# Test results from publication PMC13494018.
# Values without a mark were called inactive. How the calls were made is not given here.
# B1: d8r1_design_ppi_59_dldesign_0_cycle0_af2pred (protein)
# chain: MSELAEEAIKALVAAHNAAAALAALGRTAEAAALSRQASEAFGKAFKALQEGDEETAKKYLEELKAIAAKAAEAAAAAAAAAAAA
# B2: d8r1_design_ppi_128_dldesign_0_cycle0_af2pred (protein)
# chain: EELEKLKEEAKKEIKEALEYTEKAKEDPDYLAKALGHLNKARQLAAKLPSAEEVKKEIDKMISAAMAGDVEKAKEYAEKAIKLLEKD
# B3: d8r1_design_ppi_254_dldesign_0_cycle1_af2pred (protein)
# chain: AAAQAAAAEALRKVREAFSEAIALTVKNPEEGEKKFKEAEKLAEAAVKEQKAVDPAVGAALAKQVEATVKSAKEIMELIKKAKE
# B4: d8r1_design_ppi_669_dldesign_0_cycle1_af2pred (protein)
# chain: AAAAAAANVRKVGEVSIEYVERVDAVSGANFAAGAFRGLATLLPPEVAKHAAAAAEKVRETGEKETKEALIETIRTTTAEIAALIEA
# B5: d8r1_design_ppi_86_dldesign_0_cycle1_af2pred (protein)
# chain: GARAAALAAAAALNAAAAKADAAAAKAYGRAAVAAARAYFAGADGAELLALVAKVGAEDPAVAADILAIATAALAAAA
# B6: d8r1_design_ppi_219_dldesign_0_cycle0_af2pred (protein)
# chain: GERIKRNAEIVAATYAEVAALAAGEKEATARRAAGLLAAGAMSPEGREEYLAEALALAAEVGAEAAALVAEAAAAI
# B7: d8r1_design_ppi_789_dldesign_0_cycle1_af2pred (protein)
# chain: ALEERLRAALEAARELRERGVEEGWSPGELANAVLALAKEAGLPLEAQNTLAAAAMVPGERAEILLEKAEEIV
# B8: d8r1_design_ppi_713_dldesign_0_cycle0_af2pred (protein)
# chain: DEFLAEANAAAAATSPANAAALNAAFAAALAQSDVGEGIKTLAAAADALAAASTPADAANIGKATSYFIAYLSS
# B9: d8r1_design_ppi_179_dldesign_0_cycle1_af2pred (protein)
# chain: MESARNAAEGIAKAAEENPESGARLGKGAVEVLAKRDIEAAVEAARLAAELSKEAGKEEVAEVMKKLAEEAEKKL
# B10: d8r1_design_ppi_384_dldesign_0_cycle1_af2pred (protein)
# chain: SAKEAAAKAARNAAAAAKKADEAGFNPKVIASLAKAAGEEALVSPESVEAAEEAAKIAEKYPSKEAQEAAKYAKELAKAAKAKAA
# B11: d8r1_design_ppi_1481_dldesign_0_cycle0_af2pred (protein)
# chain: SSEANDAALKEGMALASATLAQARALIAAGGAAAAAAAAALAEAAVARLRELGAKYPQRAASFAALGEALRREVARLAA
# B12: d8r1_design_ppi_1041_dldesign_0_cycle1_af2pred (protein)
# chain: MEEKEEEEAKKAAKAAVDAATKVAEKAAKASTPEVAKKLTAAAKGLKGATELLAKINPKNAAAFAKAAAERFTKIAEKAVKDAA
# B13: d8r1_design_ppi_254_dldesign_0_cycle0_af2pred (protein)
# chain: AAAKALAEAALREVGSALSEAISLTSKDPKKGEEKFKEAEALAKAKVAEMEAIDPAVGAALKAAVDALLAQTKLIMEKIKEAKK
# B14: d8r1_design_ppi_243_dldesign_0_cycle1_af2pred (protein)
# chain: DQNLKGALLIGQANAYAVAAAKAAAAAGAPAAEVQAAIDKVRAMTAEAGKLSPSLASTAERVAAIEGARLAAAA
# B15: d8r1_design_ppi_56_dldesign_0_cycle0_af2pred (protein)
# chain: EAEKALKEAAEKIKKAAKEAEKDPEKAVEYFSEALAYAMRTAIKYPEIAAALGAAAAGLAEGAREAKKDVEKGVKIAEKAAKELEKA
# B16: d8r1_design_ppi_23_dldesign_0_cycle1_af2pred (protein)
# chain: DAEEKKKLAKKMEEMAKKVAAAGKAVPAVKAEADATAKALKAMAKLALEGSLEDAKSLLKAGEAAAKRVLEKAKAAAAAAA
# B17: d8r1_design_ppi_793_dldesign_0_cycle1_af2pred (protein)
# chain: GISPESAKKLAKQMLEDALKAAEEARKLIKEGATPEEVQKAIRGAQAAADAAEALAKVDPAVAPYAKKAKAAVEEARKLAK
# B18: d8r1_design_ppi_167_dldesign_0_cycle0_af2pred (protein)
# chain: SSEERYAEAAKLLAETAAKAAALIAKNPAVAEAAKEMQRYAARAAAALVAGDEEKAKEYKKKMEEALAKAEALVA
# B19: d8r1_design_ppi_499_dldesign_0_cycle0_af2pred (protein)
# chain: GMARSLQRAAENTAARAAEYLRDPAKAEIGRNALAAAAALTEKAAAEAGLSPEEAAAAAAATRAATLAAAA
# Target: PDL1, Q9NZQ7
# Sequence (Q9NZQ7 whole entry): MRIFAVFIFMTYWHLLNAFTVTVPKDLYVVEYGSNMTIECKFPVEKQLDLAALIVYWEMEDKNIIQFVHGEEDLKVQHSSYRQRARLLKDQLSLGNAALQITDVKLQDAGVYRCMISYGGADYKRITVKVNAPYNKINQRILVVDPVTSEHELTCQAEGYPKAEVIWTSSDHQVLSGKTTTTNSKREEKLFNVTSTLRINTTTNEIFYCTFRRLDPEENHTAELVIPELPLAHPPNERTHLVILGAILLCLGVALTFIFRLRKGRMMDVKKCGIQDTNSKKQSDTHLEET
row,Binder,binding in a display sort
1,B1,not found
2,B2,not found
3,B3,not found
4,B4,not found
5,B5,not found
6,B6,not found
7,B7,not found
8,B8,not found
9,B9,not found
10,B10,not found
11,B11,not found
12,B12,not found
13,B13,not found
14,B14,not found
15,B15,not found
16,B16,not found
17,B17,not found
18,B18,not found
19,B19,not found
